# Results as given in PubChem BioAssay (NCI).
# Compounds without any hit were thinned out: in the full panel of roughly 79,000, 15% have a hit. Values without a mark were called inactive. Active and inactive are the calls of the source. Cut-off read from the data, not from the text of the source: active = growth inhibition above about 70%; inactive = the rest.
# Columns and labels:
# [1] = NCI Yeast Anticancer Drug Screen. Data for the rad50 strain (AID 155);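 note: 0% = growth of vehicle-only cultures of the same strain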; conditions: S. cerevisiae rad50 strain growth inhibition, stronger effect = higher value
# Method in brief: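 Yeast carrying a defined DNA repair defect were exposed to test compounds, and growth was compared with vehicle-treated controls to give percent inhibition.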
# [2] = NCI Yeast Anticancer Drug Screen. Data for the mec2-1 strain (AID 157); conditions: S. cerevisiae mec2-1 strain, stronger effect = higher value
# Method in brief: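 Vehicle-treated cultures served as reference for growth inhibition of compound-exposed mec2-1 yeast.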
# [3] = NCI Yeast Anticancer Drug Screen. Data for the sgs1 mgt1 strain (AID 161);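 note: 0% = growth of cultures given vehicle only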; conditions: S. cerevisiae sgs1 mgt1 strain, stronger effect = higher value
# Method in brief: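 Inhibition of yeast growth, normalised to vehicle-treated controls, is reported for a strain bearing genetic alterations in DNA damage repair.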
# [4] = NCI Yeast Anticancer Drug Screen. Data for the cln2 rad14 strain (AID 165);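 note: 0% = growth equal to vehicle treated cultures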; conditions: S. cerevisiae cln2 rad14 strain, stronger effect = higher value
# Method in brief: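 Each compound was tested on cln2 rad14 yeast. Inhibition of growth was calculated against vehicle-exposed controls.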
# [5] = NCI Yeast Anticancer Drug Screen. Data for the bub3 strain (AID 167); conditions: S. cerevisiae bub3 mutant strain, stronger effect = higher value
# Method in brief: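 Compounds were applied to a genetically altered yeast strain carrying a cell-cycle control defect. Growth inhibition was scored against vehicle-treated controls.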
# [6] = NCI Yeast Anticancer Drug Screen. Data for the mlh1 rad18 strain (AID 175); conditions: S. cerevisiae mlh1 rad18 strain growth inhibition, stronger effect = higher value
# Method in brief: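 Vehicle-treated cultures served as the reference for growth inhibition in a yeast strain carrying DNA damage repair alterations exposed to each compound.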
# [7] = at 5.0 µM (retest, dose inferred, filed as 0.5)
# [8] = at 50.0 µM (retest, dose inferred, filed as 5.0)
SMILES,"growth inhibition [1, 7] [%]","growth inhibition [1, 8]",growth inhibition ([1]; at 50.0 µM),"growth inhibition [2, 7] [%]","growth inhibition [2, 8]",growth inhibition ([2]; at 50.0 µM),"growth inhibition [3, 7] [%]","growth inhibition [3, 8]",growth inhibition ([3]; at 50.0 µM),"growth inhibition [4, 7] [%]","growth inhibition [4, 8]",growth inhibition ([4]; at 50.0 µM),"growth inhibition [5, 7] [%]","growth inhibition [5, 8]",growth inhibition ([5]; at 50.0 µM),"growth inhibition [6, 7] [%]","growth inhibition [6, 8]",growth inhibition ([6]; at 50.0 µM)
O=C(N/N=C/c1cc(Cl)cc(Cl)c1O)c1ccccc1,39,22%,69.9%,41,36%,57.5%,55,48%,69.6%,14,1%,33.6%,46,30%,71.6% (active),45,40%,69.8%
COC(=O)/C=C1/OC(c2ccccc2)=CC1=O,31,31%,87.5% (active),8,8%,91.7% (active),22,22%,57%,–,–,–,0,0%,85.8% (active),9,9%,86.2% (active)
ONC(=Nc1ccccc1)c1ccccc1,-137,73% (active),95.4% (active),-42,47%,98.3% (active),-55,78% (active),96.3% (active),-58,86% (active),96.6% (active),-66,35%,95.2% (active),-120,75% (active),97.9% (active)
C=C(CN(C)C)C(=O)c1ccccc1C,-2,65%,87.6% (active),-8,88% (active),78.7% (active),13,86% (active),85% (active),-17,45%,65.8%,–,–,–,-4,97% (active),97% (active)
CN1CCC(OC(=O)c2ccc3ncccc3c2)CC1,-6,6%,34.6%,-2,4%,26.6%,-2,13%,17.6%,-5,2%,85.6% (active),-4,2%,33.9%,-7,7%,32%
CSS(=O)(=O)c1ccc(C)cc1,22,99% (active),99.7% (active),22,100% (active),99.7% (active),21,100% (active),99.2% (active),-27,99% (active),99.4% (active),18,100% (active),99.5% (active),-10,99% (active),99.5% (active)
O=C(c1cc2c(C(F)(F)F)onc2c2ccccc12)C(F)(F)F,-8,5%,76.7% (active),-17,9%,44.9%,-8,-2%,50.6%,0,28%,64.8%,–,–,–,0,26%,36.4%
O=C1NC(c2ccccc2)(c2cccs2)C(=O)N1C1c2ccccc2Oc2ccccc21 (stereo not drawn),0,87% (active),90.3% (active),-11,92% (active),84.7% (active),-18,92% (active),91% (active),-7,84% (active),84.2% (active),-5,91% (active),86.8% (active),21,87% (active),87.4% (active)
O=C1NC(O)c2cccc(Cl)c2O1 (stereo not drawn),52,99% (active),88.8% (active),22,99% (active),92.2% (active),17,99% (active),83.3% (active),5,99% (active),97.8% (active),–,–,–,28,99% (active),98.3% (active)
O=C(Oc1cc([N+](=O)[O-])ccc1Cl)Oc1cc([N+](=O)[O-])ccc1Cl,-6,97% (active),97.5% (active),0,99% (active),99.5% (active),-7,99% (active),98.6% (active),0,98% (active),97.9% (active),-9,98% (active),98.8% (active),-5,98% (active),98.6% (active)
